Measured values from PubChem BioAssay.

system: Sonic hedgehog protein (Shh); experiment: small-molecule binders of Shh protein, primary screen, biochemical, small-molecule microarray, 635/667 nm fluorescence (AID 1151); conditions: small-molecule microarray binding, 635 nm fluorescence; higher = more signal;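 further: Shh protein binding to compounds spotted on small-molecule microarray slides; score combines spot fluorescence intensity with signal-to-noise across triplicate slides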

Structure (SMILES) | composite z-score
O=C1c2ccccc2[C@@]2(Cc3ccccc3N(Cc3ccccc3)C2=O)[C@H](c2ccc(CO)cc2)N1Cc1ccccc1Cl | -0.971
CO[C@H]1O[C@H](CO)[C@@H](OC(=O)Nc2ccccc2)[C@H](OC(=O)Nc2ccccc2)[C@H]1OC(=O)Nc1ccccc1 | 0.78
COCCCNC(=O)[C@@]1(CCS(=O)(=O)c2ccccc2)COC(c2ccc(OCCCO)cc2)=N1 | -0.334
COc1ccc(C(O)C2C=CC3C(=O)NC(=O)C3N2Nc2ccc(Cl)cc2Cl)c2ccccc12 (stereo unspecified) | 0.461
O=C1C[C@@](C(=O)O)(c2ccc([N+](=O)[O-])cc2)[C@@H](c2ccc(CO)cc2)N1C1CCCCC1 | 0.478
CC(C)(C)N1CC=CC23O[C@@H]4/C=C\CCCOC(=O)C4[C@H]2C(=O)N(CCCCCO)[C@@H]3C1=O (stereo partly specified) | -0.58
